Assay results reported in PubChem BioAssay (NCI).
“And” between values parts separate entries of the source, which are not always exact repeats. Equal values may be shown once. Compounds without any hit were thinned out: in the full panel of roughly 83,000, 20% have a hit.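 Single-concentration screen, 48 h exposure, 96-well plates. Endpoint: percent growth. Below 10 = active.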 The source made the active and inactive calls.

System: BT-549 breast
Assay: NCI-60 one-dose screen, 48 h (100 = growth as untreated, 0 = no growth, -100 = all killed)
Conditions: 10 µM unless noted
Experimental: Growth inhibition of the BT-549 human tumor cell line is measured as a screen for anti-cancer activity. Cells are grown in 96 well plates and exposed to the test compound for 48 hours. Compounds are tested at a single concentration, which is 10^-5 M for most compounds. The reported endpoint is percent growth (GI% or GIPRCNT), where numbers from 0 - 100% represent growth inhibition, and numbers from -100% - 0 represent cell death. For example, a value of 40 represents 60% growth inhibition. A value of 0 means no net growth occurred over the course of the experiment. A value of -40 indicates 40% of cells at the beginning of the experiment died by the end of the experiment. A value of -100 means all cells are dead at the end of the experiment.
NCI-60 Human Tumor Cell Lines Screen was performed using the standard one-dose NCI protocol, which is described in more detail at https://dtp.cancer.gov/discovery_development/nci-60/default.htm.
Compounds with GIPRCNT values below 10 were considered active. Activity score was based on GIPRCNT using the following formula: […]
Score is 0 for GIPRCNT values of 100 or above, 50 for GIPRCNT values of 0, and 100 for GIPRCNT values of -100.

Q: With `COc1ccc2[nH]c(=O)c(CSc3ccccc3Nc3nccc(-c4ccc(Cl)cc4)n3)cc2c1` as the compound, how does the growth read?
A: Its growth is 31.6% (inactive).

Q: How did the growth turn out when `O=C(CCl)Nc1ccc(C(=O)/C=C/c2cc3ccccc3nc2Cl)cc1` was run?
A: The growth was -82.4% (active) and 45.6% (inactive).

Q: Which growth does the source give for `CCCCN1C(=O)/C(=C\C(=O)c2cc3ccccc3oc2=O)c2ccccc21` here?
A: Its growth is 48% (inactive).

Q: For `C#CCN(C)CCCOc1ccc(N(CC)C(=O)c2cc(C(C)C)c(O)cc2O)cc1Cl`, which growth is on record?
A: Its growth is -8.72% (active).

Q: Which growth does the source give for `COC(=O)c1cccc(Oc2ccc(NC(=O)Nc3cc(C(F)(F)F)ccc3F)cc2)c1` here?
A: The growth was 64.7% (inactive).

Q: How did the growth turn out when `CC[C@@]12CC(C(=O)OC)=C3Nc4cc5c(cc4[C@@]34CCN(C[C@H]3O[C@H]31)[C@@H]24)[C@@H]1[C@H](O5)[C@@H](O)[C@@]2(CC)CC(C(=O)OC)=C3Nc4cc(O)ccc4[C@@]34CCN1[C@@H]24` was run?
A: Its growth is -87.6% (active).

Q: With `CN1C(=O)/C(=C/c2ccco2)S/C1=N/c1nccs1` as the compound, how does the growth read?
A: The growth was 112% (inactive).

Q: How did the growth turn out when `COc1ccc(C(=O)/C=C/c2ccc3c(c2)OCCO3)cc1S(N)(=O)=O` was run?
A: Its growth is 65.4% (inactive).

Q: `CN(C)c1nc(NCCNS(=O)(=O)c2ccc(C3=Nc4c(N)nc(N)nc4NC(c4ccc(Cl)cc4)C3)cc2)nc(N2CCOCC2)n1` (stereo not given) was tested. Which growth did it give?
A: The growth was 35.4% (inactive).

Q: `O=C(N=Nc1c(O)[nH]c2ccc(Br)cc12)c1ccc2nc(-c3ccc(Cl)cc3)[nH]c2c1` was tested. Which growth did it give?
A: Its growth is 7.28% (active).

Q: Which growth does the source give for `O=C(c1ccc(Cl)cc1)C1[C@H](c2ccccc2Cl)[C@@H](c2ccccc2)NC12C(=O)Nc1ccc(Br)cc12` (stereo not given in full) here?
A: The growth was -95.1% (active).

Q: How did the growth turn out when `COc1ccc(-c2nnc3c(/C=C/c4ccc(Br)cc4)nc4ccccc4n23)cc1` was run?
A: The growth was 9.42% (active).

Q: Which growth does the source give for `COc1ccc2[nH]c(O)c(N=NC(=O)c3ccc4nc(-c5ccc(Cl)cc5)[nH]c4c3)c2c1` here?
A: Its growth is 34.5% (inactive).

Q: `Nc1cc2ccccc2c(=O)n1NC(=O)c1ccc(Br)cc1` was tested. Which growth did it give?
A: The growth was 136% (inactive).

Q: For `NS(=O)(=O)c1ccc(N2N=C(c3ccc(NC(=O)Nc4ccccc4)cc3)CC2c2ccc(Br)cc2)cc1` (stereo not given), which growth is on record?
A: Its growth is -81.1% (active).

Q: For `O=C(NC(=S)N1CCN(c2ncnc3c2cnn3-c2ccccc2)CC1)c1ccc(F)cc1`, which growth is on record?
A: The growth was 86.2% (inactive).

Q: For `CN1CCN(C(=O)CCN(C(=O)Oc2cc3c(c4ccccc24)[C@H](CCl)CN3C(=O)c2cc3cc(OCCCN4CCC4)ccc3[nH]2)[C@H]2CCSSC2)CC1`, which growth is on record?
A: Its growth is -68.3% (active).

Q: `COc1ccc(C2=Nc3c(N)nc(N)nc3NC(c3ccc(Oc4nc(Nc5ccc(F)cc5)nc(N(C)C)n4)c(OC)c3)C2)cc1` (stereo not given) was tested. Which growth did it give?
A: The growth was 66.2% (inactive).

Q: With `CC1=C(C(=O)Nc2ccccc2)C(c2ccc3ccccc3c2)n2c(nc3ccccc32)N1` (stereo not given) as the compound, how does the growth read?
A: The growth was 92.9% (inactive).

Q: `O=C(N/N=C/c1ccc(B(O)O)s1)c1[nH]c2ccc(Br)cc2c1-c1ccccc1` was tested. Which growth did it give?
A: Its growth is -76.2% (active).

Q: Which growth does the source give for `O=C1Nc2cc(-c3ccc(NS(=O)(=O)c4ccc(C(F)(F)F)cc4)cc3)ccc2/C1=C/c1ccc[nH]1` here?
A: The growth was -8.7% (active).

Q: `Cc1nc(Nc2ccccn2)sc1C1=NNC(c2ccccc2F)C1` (stereo not given) was tested. Which growth did it give?
A: Its growth is 36.1% (inactive).

Q: Which growth does the source give for `O=C1CCC(N2C(=O)c3cccc(NCCOCCOCCOCCC(=O)NCCCC(=O)NC(c4ccc5c(c4)OCO5)c4cc(Cl)c5cccnc5c4O)c3C2=O)C(=O)C1` (stereo not given) here?
A: The growth was 11.3% (inactive).

Q: How did the growth turn out when `Cc1ccccc1Nc1nnc(-c2c[nH]c3ccccc23)o1` was run?
A: Its growth is 17.7% (inactive).

Q: For `Clc1ccc2c(NCCNC34CC5CC(CC(C5)C3)C4)ccnc2c1`, which growth is on record?
A: Its growth is -86.5% (active).

Q: How did the growth turn out when `Cc1ccc2nc(SCc3ccccc3F)n(-c3ccccc3)c(=O)c2c1` was run?
A: The growth was 107% (inactive).

Q: `O=C(Cn1c(-c2ccccc2)nc2ccccc21)N=Nc1c(O)[nH]c2ccc(Cl)cc12` was tested. Which growth did it give?
A: The growth was -53% (active).

Q: `CCN(C(=O)CN1C(=O)/C(=C/c2ccco2)SC1=S)C1CCS(=O)(=O)C1` (stereo not given) was tested. Which growth did it give?
A: The growth was 97% (inactive).

Q: How did the growth turn out when `CN(C)C(=O)c1cc(-c2ccc3ncnc(N4CCc5cc(F)c(Cl)cc54)c3c2)cnc1N` was run?
A: The growth was -82.9% (active).

Q: With `O=Cc1cncc(-c2ccc3ncnc(N4CCc5cc(F)c(Cl)cc54)c3c2)c1` as the compound, how does the growth read?
A: The growth was -7.41% (active).

Q: `Cc1ccc(C(=O)Nc2ccc(-n3ccnc3)c(C(F)(F)F)c2)cc1C#Cc1cnc2cccnn12` was tested. Which growth did it give?
A: Its growth is -67.8% (active).

Q: How did the growth turn out when `CCCCCCCCCc1ccc(C(=O)Nc2cc(C)ccc2C(=O)OC)cc1` was run?
A: Its growth is 129% (inactive).

Q: Which growth does the source give for `Cn1cc(-c2cc3nc(-c4cn(C)c5ncccc45)cc(N)n3n2)c2cc(F)ccc21` here?
A: Its growth is 35.4% (inactive).

Q: With `Cc1nc2sccn2c1-c1nnc(SCc2ccccc2)o1` as the compound, how does the growth read?
A: The growth was 119% (inactive).

Q: For `C/C(=N/O)c1ccc(NC(=O)CSc2nnc(-c3ccc4nc(-c5ccc(Cl)cc5)[nH]c4c3)o2)cc1`, which growth is on record?
A: Its growth is -8.14% (active).

Q: Which growth does the source give for `CCOc1ccccc1[C@H]1C(C(=O)c2ccc(Cl)cc2)C2(N[C@@H]1c1ccccc1)C(=O)Nc1ccc(Cl)cc12` (stereo not given in full) here?
A: The growth was 9.4% (active).

Q: `CC1=C(C(=O)OC(C)C)C(c2ccc(O)cc2)NC(=O)N1` (stereo not given) was tested. Which growth did it give?
A: Its growth is 96.1% (inactive).

Q: With `COc1cc(C2CC(c3ccc(S(=O)(=O)NCCNc4nc(N(C)C)nc(N5CCOCC5)n4)cc3)=Nc3c(N)nc(N)nc3N2)cc(OC)c1OC` (stereo not given) as the compound, how does the growth read?
A: Its growth is 95.2% (inactive).

Q: For `C=CCSc1nnc(-c2ccc(-c3nc4ccc(Cl)cc4[nH]3)cc2)o1`, which growth is on record?
A: The growth was 22.6% (inactive).

Q: How did the growth turn out when `COc1ccc(-c2cc(C(=O)N=Nc3c(O)[nH]c4ccc(Cl)cc34)c3ccccc3n2)cc1OC` was run?
A: The growth was 113% (inactive).
